Source: the supplement of paper PMC7156485
Unmarked numbers belong to inactive results.

tested on: HCC1569; test: H1.0 immunofluorescence intensity relative to DMSO (% of DMSO); higher = stronger H1.0 induction, active = 140 or more; settings: concentration: 10 µM; 24 h
Procedure, shortened: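 H1.0 nuclear intensity or cell number is stated as percent of the plate control, based on the median of replicates, and HCC1569 values were smoothed for positional effects. These came from HCC1569 and TDF cells treated with compounds at 10 µM for 24 h at 37 °C in triplicate, then fixed in 3.7% formaldehyde and stained with a rabbit anti-H1.0 antibody, an AlexaFluor 647 secondary and DAPI.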
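Note: TDF is a line of transformed human dermal fibroblasts of mesenchymal origin.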

| SMILES | H1.0 immunofluorescence intensity |
| --- | --- |
| O=C(O)CCCC=CCC1C(O)CC(O)C1C=CC(O)COc1cccc(C(F)(F)F)c1 (stereo unspecified) [Fluprostenol] | 97.4 |
| CCOC(=O)C=C(C)C=CC=C(C)C=Cc1c(C)cc(OC)c(C)c1C [Etretinate] | 115 |
| Cl.O=C1CC2(CCCC2)CC(=O)N1CCCCN1CCN(c2ncccn2)CC1 [Buspirone hydrochloride] | 97 |
| CN(C)CCCn1cc(C2=C(c3c[nH]c4ccccc34)C(=O)NC2=O)c2ccccc21 | 139 |
| CC1=C(C)C(=O)C(C(CCCCCC(=O)O)c2ccccc2)=C(C)C1=O (stereo unspecified) [Seratrodast] | 82.5 |
| Nc1nc2ccc(Cl)cc2n2c(-c3ccccc3)nnc12 [8-chloro-1-phenyl[1,2,4]triazolo[4,3-a]quinoxalin-4-ylamine] | 99 |
| COC1C(OC(=O)C=CC=CC=CC=CC(=O)O)CCC2(CO2)C1C1(C)OC1CC=C(C)C (stereo unspecified) [Fumagillin] | 91.2 |
| CN(C)CCC=C1c2ccccc2CCc2ccccc21.Cl [Amitriptyline.HCl] | 123 |
| O=C(Cc1ccc(Cl)c(Cl)c1)OCCN1CCCC1.O=C(O)C(=O)O [AC 915 oxalate] | 99 |
| O=C1NC(C(=O)O)CS1 (stereo unspecified) [Procysteine] | 98.1 |
| O=C([O-])c1cc2cc(Cc3cccnc3)ccc2o1.[Na+] [Furegrelate sodium] | 93.7 |
| CCCCOC(=O)NC(=O)C1c2ccccc2Oc2ccccc21 [butyl 9H-xanthen-9-ylcarbonylcarbamate] | 107 |
| CCCCc1c(-c2ccc(OC)cc2)[nH]c2nccnc12 [Aloisine, RP106] | 110 |
| O=C(c1cc(O)c(O)c([N+](=O)[O-])c1)c1ccccc1F | 99.2 |
| COc1cc(C(=O)OCCCN2CCCN(CCCOC(=O)c3cc(OC)c(OC)c(OC)c3)CC2)cc(OC)c1OC [Dilazep] | 91.6 |
| O=C1CSc2ccccc2N1Cc1cccc(C(F)(F)F)c1 [4-[3-(trifluoromethyl)benzyl]-2H-1,4-benzothiazin-3(4H)-one] | 105 |
| Cc1cc(C2CCCCC2)n(O)c(=O)c1.NCCO [Ciclopirox ethanolamine] | 102 |
| CC1C(=O)CCC2C1(C)CCC1C2(C)CCC2(C)C3CC(C)(C)CCC3(C)CCC12C (stereo unspecified) [Friedelin] | 87.8 |
| Cc1ccc(NC(=O)CCCCCC(=O)Nc2ccccc2N)cc1 [N~1~-(2-aminophenyl)-N~7~-(4-methylphenyl)heptanediamide] | 214 (active) |
| CCCCCCCC/C=C\CCCCCCCC(N)=O [(9Z)-9-octadecenamide] | 98.7 |
| CC(=O)Oc1ccccc1C(=O)Nc1ncc([N+](=O)[O-])s1 [2-{[(5-nitro-1,3-thiazol-2-yl)amino]carbonyl}phenyl acetate] | 103 |
